Experimental data taken from PubChem BioAssay (NCI).
The panel holds about 79,000 compounds, 15% with a hit somewhere; the sample as a whole holds those more often. Activity calls are given as the source filed them. No stated cut-off is given here; in the data, active means growth inhibition above about 70%; inactive means the rest.

Experiment: NCI Yeast Anticancer Drug Screen. Data for the mlh1 rad18 strain (AID 175)
Conditions: S. cerevisiae mlh1 rad18 strain growth inhibition; at 5.0 µM (retest, dose inferred, filed as 0.5); hits give high values
In short: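 Genetically defined yeast (DNA repair-deficient) exposed to compounds; growth inhibition determined relative to vehicle.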
With `C=C(CCC(C)C1CCC2(C)C3=C(CC(O)C12C)C1(C)CCC(O)C(C)(C)C1CC3)C(C)C(=O)O` (stereo not given) the growth inhibition was 30% (inactive). With `CC(=O)O[C@H]1CC[C@]2(C)C3=CC[C@]4(C)[C@@H](C(C)=O)CC[C@H]4[C@@]34C=C[C@]2(C1)C1C(=O)OC(=O)C14` (stereo not given in full) the growth inhibition was -20% (inactive). With `CCC1(c2ccc(N3C(=O)c4ccccc4C3=O)cc2)CCC(=O)NC1=O` (stereo not given) the growth inhibition was -27% (inactive). For `O=C(NNS(=O)(=O)c1ccccc1)Nc1ccccc1`, the growth inhibition was 4% (inactive). For `CCN(CC)CCNc1c(C)ccc2cccnc12`, the growth inhibition was 0% (inactive). With `CCOC(=O)CCC(NC(=O)c1ccc(NC(OC)c2nc3cc(C(F)(F)F)ccc3nc2-c2ccccc2)cc1)C(=O)OCC` (stereo not given) the growth inhibition was 92% (active). For `CCCC(O)C[N+](=O)[O-]` (stereo not given), the growth inhibition was 0% (inactive). In the case of `O=C(Nc1cccc(Br)c1)Oc1cccc2cccnc12`, the growth inhibition is reported as 64% (inactive). With `C=C1CC(C)(COc2ccc3c(C)c(C)c(=O)oc3c2C)OC1=O` (stereo not given) the growth inhibition was 29% (inactive). With `Cc1cc(Br)c(N2C3=C(CC4=C2CCCC4=O)C(=O)CCC3)c(Br)c1` the growth inhibition was 16% (inactive). With `CCN(CC)CC(O)CNc1ccc(C)c2sc3ccccc3c(=O)c12` (stereo not given) the growth inhibition was 14% (inactive). With `COC1/C=C/OC2(C)Oc3c(C)c(O)c4c(c3C2=O)C(=O)C=C(NC(=O)/C(C)=C\C=C\C(C)C(OC=O)C(C)C(O)C(C)C(OC(C)=O)C1C)C4=O` (stereo not given) the growth inhibition was 11% (inactive). For `OC(c1cc2ccccc2o1)c1cc2ccccc2s1` (stereo not given), the growth inhibition was 16% (inactive). With `Nc1nnc(-c2cc([N+](=O)[O-])cc([N+](=O)[O-])c2)o1` the growth inhibition was -21% (inactive). With `CC1SC(=S)N(c2ccc(Cl)cc2)C1=O` (stereo not given) the growth inhibition was 3% (inactive). With `CCCCCCCCCC(=O)NN=C(C)C` the growth inhibition was -131% (inactive). With `O=C(/C=C/c1ccccc1)C1(c2ccccc2)CC1` the growth inhibition was -115% (inactive). For `Nc1n[n+](-c2ccccc2)no1`, the growth inhibition was 31% (inactive). In the case of `N#CC(C#N)=C(c1ccccc1)c1ccccc1`, the growth inhibition is reported as -4% (inactive). With `CS(=O)(=O)OCCCN(CCCOS(C)(=O)=O)c1ccc(C=Nc2ccc(-c3csc(COc4ccc(Br)cc4Br)n3)cc2)cc1` the growth inhibition was 17% (inactive). For `CSc1ncnc2ncn(C3OC(CO)C(O)C3O)c12` (stereo not given), the growth inhibition was -7% (inactive). In the case of `CNC(=O)c1ccc(OC)cc1C1(O)c2ccccc2CCc2ccccc21`, the growth inhibition is reported as 46% (inactive). With `O=[N+]([O-])c1ccc(Oc2c(Cl)cccc2Cl)cc1` the growth inhibition was -12% (inactive). For `CN(C)C(=O)c1ccc(SC(=S)NCc2ccccc2)cc1`, the growth inhibition was 24% (inactive). In the case of `CC(C)c1ccc(C(=O)OC2CCCCC2)cc1`, the growth inhibition is reported as 2% (inactive). In the case of `O=C(Nc1ccc(C(=O)c2ccccc2)cc1)Nc1ccc(Cl)c(Cl)c1`, the growth inhibition is reported as 38% (inactive). In the case of `O=C1c2ccccc2C(=O)c2sc(Nc3ccc(Cl)cc3)nc21`, the growth inhibition is reported as 85% (active). For `O=C1NC(=O)N(c2ccc([N+](=O)[O-])cc2)C1=O`, the growth inhibition was 0% (inactive). For `CCN(CC)CCNc1nc(N)c2nc(-c3ccccc3)c(-c3ccccc3)nc2n1`, the growth inhibition was -5% (inactive). For `CCCCCCCCOc1ccc(/C=C/C(C)=N/NC(N)=NC)cc1OC`, the growth inhibition was 99% (active). In the case of `CC1=NN(C(=O)c2ccc(Cl)cc2)C(=O)C1N=Nc1ccc(S(=O)(=O)Nc2ncccn2)cc1` (stereo not given), the growth inhibition is reported as 6% (inactive). With `CCOC(=O)C(Br)C(Br)c1cccc([N+](=O)[O-])c1` (stereo not given) the growth inhibition was 98% (active). In the case of `Cc1ccccc1N1CCN(c2c3c(nc4ccccc24)CCCCC3)CC1`, the growth inhibition is reported as -4% (inactive). With `O=S(=O)(O)SCCNCCCCCC1CCCCC1` the growth inhibition was 34% (inactive). For `CC([N+](=O)[O-])C1(O)C(=O)c2cccc3cccc1c23` (stereo not given), the growth inhibition was 26% (inactive). For `CCS(CC)(CC)CC1CCCC2=CCC(P(=O)(c3ccccc3)c3ccccc3)CC21` (stereo not given), the growth inhibition was -9% (inactive). With `O=C(O)C(CS)Nc1c2ccccc2nc2ccccc12` (stereo not given) the growth inhibition was 16% (inactive). For `CCCCCCCCCCCC1C(C#N)C(=O)NC(=O)C1C#N` (stereo not given), the growth inhibition was 87% (active). For `O=C(O)CCSSCCCCCS(=O)O`, the growth inhibition was 0% (inactive). In the case of `CC(C)CNc1cc(Cl)nc(N)n1`, the growth inhibition is reported as -4% (inactive).
